# PubChem BioAssay (EPA / NIEHS)
# Inconclusive results are not listed. Where a structure was tested more than once in an assay, its records may differ in their call. Calls of active or inactive are those of the source. How the source made its calls, unless noted: active means hit-call score of the fitted dose curve at least 0.9, where 1 is the maximum; inactive means score below 0.9.
# Experiments:
# [1] = CCTE_Mundy_HCI_Cortical_Synap_Neur_Matur_NeuriteCount: CCTE's Synaptogenesis and Neurite Maturation Assay in rat cortical cells for Neurite Count, Mundy Lab (AID 2284222);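 on outcome: exposure from day 7 to day 12 in vitro with readout at day 12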
# Summary of the method: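 In this multiplexed morphology readout, rat primary cortical neurons are fixed at DIV 12 following dosing at DIV 7 and stained for MAP2, synaptophysin and nuclei. High-content image analysis yields neurite count.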
# [2] = CCTE_Mundy_HCI_Cortical_Synap_Neur_Matur_CellBodySpotCount: CCTE's Synaptogenesis and Neurite Maturation Assay in rat cortical cells for Cell Body Spot Count, Mundy Lab (AID 2284223)
# Summary of the method: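 Rat cortical neurons; AraC @ DIV 5; dose + media change DIV 7; fix DIV 12; anti-MAP2/anti-synaptophysin IF, Hoechst; HCI count of soma synaptophysin puncta/neuron; DMSO = negative control.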
# [3] = CCTE_Mundy_HCI_hNP1_Pro_ResponderAvgInten: CCTE's Proliferation Assay in human neuroprogenitor cells, Mundy Lab (AID 2284224; active means hit-call score of the fitted dose curve at least 0.9, where 1 is the maximum;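 further: human neural progenitor cells hNP1 derived from WA09 embryonic stem cells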)
# Summary of the method: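 Proliferation was scored as BrdU labelling intensity in human neural progenitors derived from WA09 embryonic cells, measured 26.25 hours after chemical dosing. Activity was fitted relative to DMSO.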
# [4] = BSK_BT_PBMCCytotoxicity: PBMC Cytotoxicity Assessment in the BioMAP Diversity Plus: BT Assay (AID 2284225); conditions: primary human B cells with PBMC;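 further: PBMC viability measured by Alamar Blue dye reduction fluorescence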
# Summary of the method: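 PBMC (75,000/well) pretreated with compound 1 h, then activated with SEB and TSST-1 (20 ng/mL each final), incubated 90 h; Alamar Blue added 6 h, fluorescence read at 546/580 nm. Fitted relative to DMSO.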
# [5] = read-out: Secreted IgG (sIgG), gene 3500; assay: BSK_BT_sIgG: BioMAP Diversity Plus: BT Assay for Secreted IgG (sIgG) Biomarker Activity (AID 2284226); conditions: primary human B cells with PBMC
# Summary of the method: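 Human B cell plus PBMC co-culture; secreted IgG measured by ELISA 24 h after chemical dosing. Response fitted in positive direction relative to DMSO baseline.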
# [6] = BSK_BT_Bcell_Proliferation: Viability Assessment in the BioMAP Diversity Plus: BT Assay for B cell Proliferation (AID 2284227); conditions: primary human B cells with PBMC
# Summary of the method: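 Using a human primary B cell–PBMC co-culture, the assay measures total protein by sulforhodamine B absorbance as a gauge of proliferation after 72 h. Analysis followed the positive fitting direction with DMSO as baseline.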
# [7] = read-out: Interleukin 6 (IL6), IL6 (gene 3569); assay: BSK_BT_xIL6: BioMAP Diversity Plus: BT Assay for Interleukin 6 (IL6) Biomarker Activity (AID 2284228); conditions: primary human B cells with PBMC
# Summary of the method: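 B cells and peripheral blood mononuclear cells (human primary co-culture) were dosed with chemical, and after 24 h IL-6 released into the medium was measured by Luminex xMAP. Responses were analysed as gain of signal over DMSO control.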
# [8] = read-out: Interleukin 17A (IL17A), IL17A (gene 3605); assay: BSK_BT_xIL17A: BioMAP Diversity Plus: BT Assay for Interleukin 17A (IL17A) Biomarker Activity (AID 2284229); conditions: primary human B cells with PBMC
# Summary of the method: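 Secreted IL-17A was the measured endpoint, read by Luminex xMAP multiplex in supernatants of a human B cell/PBMC co-culture harvested 24 h after chemical dosing. Signal increase relative to DMSO defined activity.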
# [9] = read-out: Tumor necrosis factor (Homo sapiens) (UniProt P01375); assay: BSK_BT_xTNFa: BioMAP Diversity Plus: BT Assay for Tumor necrosis factor alpha (TNF-alpha) Biomarker Activity (AID 2284230); conditions: primary human B cells with PBMC
# Summary of the method: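 Endpoint derived in the positive direction versus DMSO vehicle. Cells: B cells together with PBMC, exposed 24 h before TNF-alpha in the medium was read on the Luminex xMAP platform.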
# [10] = read-out: Vascular cell adhesion molecule 1 (VCAM1), VCAM1 (gene 7412); assay: BSK_MyoF_VCAM1: BioMAP Diversity Plus: MyoF Assay for Vascular cell adhesion molecule 1 (VCAM1) Biomarker Activity (AID 2284231); conditions: primary human lung fibroblasts
# Summary of the method: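 ELISA read-out of VCAM-1 on human lung fibroblasts 24 h after chemical treatment, with positive-direction curve fitting relative to DMSO controls. Parallel cultures were stained with sulforhodamine B for total protein to flag overt cytotoxicity.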
# Sequence of Tumor necrosis factor (Homo sapiens) (P01375 whole entry, looked up): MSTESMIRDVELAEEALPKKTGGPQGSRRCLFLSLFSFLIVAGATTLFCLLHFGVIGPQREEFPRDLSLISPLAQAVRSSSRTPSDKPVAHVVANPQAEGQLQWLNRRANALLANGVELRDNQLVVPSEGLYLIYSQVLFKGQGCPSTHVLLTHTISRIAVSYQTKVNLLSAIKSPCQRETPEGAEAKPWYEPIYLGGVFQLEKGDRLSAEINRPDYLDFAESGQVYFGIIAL
smiles,measurement,setting,value
COC(=O)N(C(=O)N1CO[C@@]2(C(=O)OC)Cc3cc(Cl)ccc3C2=N1)c1ccc(OC(F)(F)F)cc1,outcome,[1],inactive
same,outcome,[2],inactive
same,outcome,[3],inactive
CS(=O)(=O)c1ccc(C(=O)C2C(=O)CCCC2=O)c([N+](=O)[O-])c1,outcome,[1],inactive
same,outcome,[2],inactive
CC1(C)C(C=C(Cl)Cl)C1C(=O)OC(C#N)c1cccc(Oc2ccccc2)c1 (centres undefined),outcome,[1],inactive
same,outcome,[2],inactive
CCNC(=O)NC(=O)C(C#N)=NOC,outcome,[1],inactive
same,outcome,[2],inactive
Cc1c(COC(=O)[C@@H]2[C@H](/C=C(\Cl)C(F)(F)F)C2(C)C)cccc1-c1ccccc1,AC50,[1],5.03 µM (active)
same,AC50,[2],3.12 µM (active)
same,AC50,[3],3.68 µM (active)
CCN(CC)c1nc(C)cc(OP(=S)(OC)OC)n1,outcome,[1],inactive
same,outcome,[2],inactive
same,AC50,[3],89.2 µM (active)
CCSC(=O)N1CCCCCC1,outcome,[1],inactive
same,outcome,[2],inactive
C=C(C)CN(CC)c1c([N+](=O)[O-])cc(C(F)(F)F)cc1[N+](=O)[O-],AC50,[1],7.75 µM (active)
same,AC50,[2],5.33 µM (active)
same,AC50,[3],19 µM (active)
CC(C)(C)C(=O)C(Oc1ccc(Cl)cc1)n1cncn1 (centres undefined),AC50,[1],12.8 µM (active)
same,outcome,[2],inactive
CNC(=O)Oc1cccc2ccccc12,outcome,[1],inactive
same,outcome,[2],inactive
N#CN=C1SCCN1Cc1ccc(Cl)nc1,outcome,[1],inactive
same,outcome,[2],inactive
same,outcome,[3],inactive
COP(=S)(OC)SCn1nnc2ccccc2c1=O,outcome,[1],inactive
same,outcome,[2],inactive
COP(=O)(OC)O/C(C)=C/C(=O)N(C)C,outcome,[1],inactive
same,outcome,[2],inactive
same,outcome,[3],inactive
COCC(C)N(C(=O)CCl)c1c(C)csc1C (centres undefined),outcome,[4],inactive
same,AC50,[5],13.5 µM (active)
same,outcome,[6],inactive
same,outcome,[7],inactive
same,AC50,[8],20 µM (active)
same,outcome,[9],inactive
same,AC50,[10],20 µM (active)
CS(=O)(=O)c1cc(C(F)(F)F)ccc1C(=O)c1cnoc1C1CC1,outcome,[1],inactive
same,outcome,[2],inactive
same,outcome,[3],inactive
CN/C(=N\[N+](=O)[O-])NCc1cnc(Cl)s1,outcome,[1],inactive
same,outcome,[2],inactive
CO/N=C(/C1=NOCCO1)c1ccccc1Oc1ncnc(Oc2ccccc2Cl)c1F,AC50,[1],3.45 µM (active)
same,AC50,[2],3.26 µM (active)
same,outcome,[3],inactive
CCOP(=O)(OCC)Oc1nc(Cl)c(Cl)cc1Cl,outcome,[1],inactive
same,outcome,[2],inactive
same,AC50,[3],73.7 µM (active)
same,outcome,[3],inactive
O=C(Nc1ccccc1-c1ccc(Cl)cc1)c1cccnc1Cl,outcome,[1],inactive
same,outcome,[2],inactive
same,outcome,[3],inactive
